We go through 27 compounds from PubChem BioAssay AID1851 (National Center for Advancing Translational Sciences (NCATS), 2009).

Among all 16,000 compounds or so, about 4,000 (25%) were called active. Not shown: some 26% with an inconclusive outcome. Not all results are given here. Values without a mark were called inactive. Calls come from the whole dose curve; as a rule, active = well fitted curve in the direction sought with a large enough effect; inconclusive = small, poorly fitted or top-dose-only effect, or effect the other way; inactive = no such curve, though single readings can be large or run the other way.
% is set by controls: 0 for no effect and ±100 for the full control effect.

Sequence of Cytochrome P450 2C9 (Homo sapiens) (P11712 whole entry, looked up): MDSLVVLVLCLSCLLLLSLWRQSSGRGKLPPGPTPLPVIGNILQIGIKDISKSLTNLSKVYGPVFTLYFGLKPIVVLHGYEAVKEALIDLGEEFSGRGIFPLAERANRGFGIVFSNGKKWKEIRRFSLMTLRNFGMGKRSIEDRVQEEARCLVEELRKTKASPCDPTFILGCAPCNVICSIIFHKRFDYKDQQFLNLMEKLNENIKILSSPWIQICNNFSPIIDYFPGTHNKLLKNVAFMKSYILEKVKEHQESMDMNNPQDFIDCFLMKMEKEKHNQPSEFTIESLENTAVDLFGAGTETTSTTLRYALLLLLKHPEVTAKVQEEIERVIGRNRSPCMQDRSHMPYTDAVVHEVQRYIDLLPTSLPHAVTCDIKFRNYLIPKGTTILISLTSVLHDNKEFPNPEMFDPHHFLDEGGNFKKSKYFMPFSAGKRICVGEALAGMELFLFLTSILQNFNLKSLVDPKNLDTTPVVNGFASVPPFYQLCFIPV

The assay addresses Cytochrome P450 2C9 (Homo sapiens) (UniProt P11712). The experiment in a line: Cytochrome panel assay with activity outcomes. The following applies: recombinant CYP, pro-luciferin dealkylation, luminescence, p450-cyp2c9; series mostly up to 57.1 µM; activity, negative = inhibition: at the top concentration.
Consider `Cc1cc(N2CCN(C)CC2)nc2ccc(NC(=O)CCC(=O)NCc3ccco3)cc12`, for which the “activity, negative = inhibition” value is 14.6%.

For `CCC(NC(=O)C1(C)CC1(Br)Br)c1ccc(C)cc1` (configuration not stated), the half-maximal activity concentration (AC50) is 5.01 µM (active). Consider `O=C1C2=CC[C@@H]3C(=O)N(c4ccc(F)cc4F)C(=O)[C@H]3[C@H]2[C@H](O)[C@H]2O[C@H]12`, for which the activity, negative = inhibition is 4.69% [at 11.4 µM].

Consider `Cc1ccccc1C1C(C#N)=C2N=C(N)c3c(sc4c3CCCCC4)N2C2=C1C(=O)CC(C)(C)C2` (configuration not stated), for which the concentration at half-maximal activity (AC50) was 3.55 µM (active).

On to `O=C(Cn1nc(C(F)F)cc1C(F)F)N/N=C/c1ccc2c(c1)OCO2`, for which the “activity, negative = inhibition” value is -10%.

With `COc1cccc(C(=O)NCCN2CCN(c3ccc(Cl)cc3)CC2)c1`, the “activity, negative = inhibition” value is 14.4%.

For `C[C@@H]1O[C@@H](n2cc(F)c(=O)[nH]c2=O)[C@H](O)[C@@H]1O`, the “activity, negative = inhibition” value is 25.7%.

As for `COCCn1c(=O)c(-c2cn(C)c3ccccc23)nc2cnc(Oc3cccc(Cl)c3)nc21`, the AC50 result is “inactive”.

`Cc1ccc(S(=O)(=O)N[C@H]2COC(=O)[C@H](C)COC(=O)[C@H](C)NC(=O)C/C=C\[C@H]2C)cc1`: the activity, negative = inhibition was 2.34% [at 11.4 µM].

A word on the AC50: it is the midpoint of the concentration-response curve, whichever way the signal moves.

Turning to `Cn1cccc1C(=O)N1CCC2(CCCN(c3ccc(-c4ccccc4)cc3)C2)CC1`, the AC50 was 15.8 µM (active).

With `CCCSC1=C(C#N)C(c2cccnc2)C(C(=O)OCC)=C(c2ccccc2)N1` (configuration not stated), the AC50 was 8.91 µM (active).

Take `CC[C@]1(O)C[C@H]2CN(CCc3c([nH]c4ccccc34)[C@](C(=O)OC)(c3cc4c(cc3OC)N(C=O)[C@H]3[C@@](O)(C(=O)OC)[C@H](OC(C)=O)[C@@]5(CC)C=CCN6CC[C@]43[C@H]65)C2)C1`: the “activity, negative = inhibition” value is 0.0764%.

For `COc1ccc(Oc2c(C=O)c3ccccc3n2C)cc1`, the “activity, negative = inhibition” value was -13%.

On to `O=S(=O)(O)c1ccc(N=Nc2ccccc2)cc1`, for which the activity, negative = inhibition was -1.61% [at 11.4 µM].

Consider `O=C(O)[C@@H]1CCCN1Cc1cc2ccccc2c2ccccc12`, for which the activity, negative = inhibition was -0.145% [at 11.4 µM].

With `COc1ccccc1N1CCN(CCCCNS(=O)(=O)c2cccc3c(N(C)C)cccc23)CC1`, the “activity, negative = inhibition” value was -10.7%.

On to `CC1CCCCN1c1nc(-c2ccncc2)nc2ccccc12` (configuration not stated), for which the AC50 was 0.398 µM (active).

On to `CCCS(=O)(=O)N1CCCC(C(=O)NCCCOCC)C1` (configuration not stated), for which the “activity, negative = inhibition” value is 5.29%.

Regarding `COc1ccc(C(=O)Oc2cc(/C=N/NS(=O)(=O)c3ccc(C)cc3)ccc2OC)cc1`, the AC50 is 2.24 µM (active).

For `CC(C)[C@H](CO)Nc1nc(Nc2cc(N)cc(Cl)c2)c2ncn(C(C)C)c2n1`, the AC50 was 20 µM (active).

`FC(F)(F)c1ccccc1-c1cncnc1Nc1ccccc1`: the activity, negative = inhibition was -0.414% [at 2.29 µM].

For `Cc1noc(C)c1-c1ccc2ncnc(N(C)C)c2c1`, the “activity, negative = inhibition” value was 10.9% [at 2.29 µM].

Consider `Cc1ccc(CSc2nnc(C(F)(F)F)n2Cc2ccc(F)cc2)cc1`, for which the AC50 is 4.47 µM (active).

In the case of `COc1ccc(-n2c(=O)c(-c3ccccc3)nc3cnc(N4CCNCC4)nc32)cc1`, the “activity, negative = inhibition” value is 1.05%.

Regarding `COc1ccc2c(c1)c(CC(=O)O)c(C)n2C(=O)c1ccccc1`, the AC50 was 10 µM (active).

Consider `O=c1c(-c2cccs2)nc2cnc(Nc3ccccc3)nc2n1C[C@H]1CCCO1`, for which the “activity, negative = inhibition” value is 2.81%.

On to `Cn1cc(/C=N/n2cnc3scc(-c4ccccc4)c3c2=O)c2ccccc21`, for which the concentration at half-maximal activity (AC50) was 5.01 µM (active).
